From PubChem BioAssay (Tox21)
Inconclusive results are not listed. A call without a number means that no potency is given here. Activity calls are given as the source filed them. Unless noted, calls follow the shape of the full dose curve.

Experiment: qHTS assay to identify small molecule agonists of H2AX (AID 1224845; active = well fitted activation curve with a large enough effect in the signal ratio in the repeat runs, not every such curve was filed as active; the % refers to the signal ratio)
Details: CHO-K1 phospho-H2AX Ser139 HTRF, 3 h; series mostly up to 154 µM
In short: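 Wild-type CHO-K1 cells, plated overnight, exposed 3hr at 37C to 15 concentrations (0.76% DMSO final). Lysed, then HTRF anti-pH2AX (S139) cryptate and anti-H2AX-d2 antibodies, 24 hr room temperature; 665/620 nm emission read.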
With `COCC(=O)N(c1c(C)cccc1C)N1CCOC1=O` the Potency was “inactive”.
In the case of `CC(=O)Nc1cc([As](=O)(O)O)ccc1O`, the Potency is reported as “inactive”.
With `CNNC` the Potency was “inactive”.
With `CCC(Cl)[N+](=O)[O-]` (centres undefined) the Potency was “inactive”.
With `CCCSC(=O)Cl` the Potency was “inactive”.
For `CC(Cl)(Cl)[N+](=O)[O-]`, the Potency was “inactive”.
In the case of `Cc1ncc2n1-c1ccc(Cl)cc1C(c1ccccc1F)=NC2`, the Potency is reported as “inactive”.
In the case of `CC1=C(C(=O)O)N2C(=O)[C@@H](N)[C@H]2SC1`, the activation (H2AX phosphorylation) is reported as -1.16% [at 31.6 µM] (inactive).
For `Cc1nnc2n1-c1sc(CCC(=O)N3CCOCC3)cc1C(c1ccccc1Cl)=NC2`, the Potency was “inactive”.
With `CC1CCCCC1NC(=O)Nc1ccccc1` (centres undefined) the Potency was “inactive”.
In the case of `COC(=O)c1ccccc1S(=O)(=O)NC(=O)N(C)c1nc(C)nc(OC)n1`, the Potency is reported as “inactive”.
For `CNC(=O)N(C)c1nc2ccccc2s1`, the Potency was “inactive”.
With `CNC(=O)Oc1ccccc1C1OCCO1` the Potency was “inactive”.
For `CCOc1nc(C(Cl)(Cl)Cl)ns1`, the Potency was “inactive”.
In the case of `CC(=O)[C@H]1CC[C@H]2[C@@H]3CC[C@H]4C[C@H](O)CC[C@]4(C)[C@H]3C(=O)C[C@]12C`, the Potency is reported as “inactive”.
In the case of `O=CNC(N1CCN(C(NC=O)C(Cl)(Cl)Cl)CC1)C(Cl)(Cl)Cl` (centres undefined), the Potency is reported as “inactive”.
With `Cc1cc(C)nc(Nc2ccccc2)n1` the Potency was “inactive”.
In the case of `CCCCC(=O)Cl`, the Potency is reported as “inactive”.
For `CCCCN(CCCCO)N=O`, the Potency was “inactive”.
In the case of `C[C@]12CC[C@H]3[C@@H](CCC4=CC(=O)CC[C@@]43C)[C@@H]1CC[C@@H]2C(=O)O`, the Potency is reported as “inactive”.
In the case of `C#CCN1C(=O)COc2cc(F)c(N3C(=O)C4=C(CCCC4)C3=O)cc21`, the Potency is reported as “inactive”.
In the case of `[As]#[In]`, the Potency is reported as “inactive”.
With `N#CCBr` the Potency was “inactive”.
With `CCC(C)n1c(=O)[nH]c(C)c(Br)c1=O` (centres undefined) the Potency was “inactive”.
With `CCS(=O)(=O)CCSP(=O)(OC)OC` the Potency was “inactive”.
For `C=C(C)CN(CC)c1c([N+](=O)[O-])cc(C(F)(F)F)cc1[N+](=O)[O-]`, the Potency was “inactive”.
For `Fc1cc(Br)ccc1CBr`, the Potency was “inactive”.
For `OCCSCSCCO`, the Potency was “inactive”.
In the case of `CCCCOC(=O)[C@@H](C)Oc1ccc(Oc2ccc(C#N)cc2F)cc1`, the Potency is reported as “inactive”.
With `CCC#N` the Potency was “inactive”.
In the case of `CCC(=O)c1ccccc1`, the Potency is reported as “inactive”.
For `CCOC(=O)C1(c2ccccc2)CCN(CCc2ccc(N)cc2)CC1`, the Potency was “inactive”.
For `CSc1ccc(C(=O)C(C)(C)N2CCOCC2)cc1`, the Potency was “inactive”.
With `N#CCNCC#N` the Potency was “inactive”.
With `CC(=O)CCc1ccc2c(c1)OCO2` the Potency was “inactive”.

Experiment: qHTS assay to identify small molecule agonists of the hypoxia (HIF-1) signaling pathway (AID 1224846; active = well fitted activation curve with a large enough effect in the signal ratio in the repeat runs, not every such curve was filed as active; the % refers to the signal ratio)
Details: HRE-bla ME-180 cells, beta-lactamase ratio, 17 h; series mostly up to 76.8 µM
In short: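 Compounds added to ME-180 cells carrying hypoxia-response-element beta-lactamase reporter (0.5% dialyzed FBS, 5 h preplating), 17 h at 37C; agonist activity detected by CCF4-AM B/G FRET read-out.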
For `COCC(=O)N(c1c(C)cccc1C)N1CCOC1=O`, the outcome was “inactive”.
With `CC(=O)Nc1cc([As](=O)(O)O)ccc1O` the outcome was “inactive”.
For `CNNC`, the outcome was “inactive”.
For `CCC(Cl)[N+](=O)[O-]` (centres undefined), the outcome was “inactive”.
In the case of `CCCSC(=O)Cl`, the outcome is reported as “inactive”.
In the case of `CC(Cl)(Cl)[N+](=O)[O-]`, the outcome is reported as “inactive”.
With `Cc1ncc2n1-c1ccc(Cl)cc1C(c1ccccc1F)=NC2` the outcome was “inactive”.
In the case of `CC1=C(C(=O)O)N2C(=O)[C@@H](N)[C@H]2SC1`, the activation is reported as -0.576% [at 15.8 µM] (inactive).
With `Cc1nnc2n1-c1sc(CCC(=O)N3CCOCC3)cc1C(c1ccccc1Cl)=NC2` the outcome was “inactive”.
With `CC1CCCCC1NC(=O)Nc1ccccc1` (centres undefined) the outcome was “inactive”.
For `CCCSP(=S)(OCC)Oc1ccc(Cl)cc1Cl` (centres undefined), the outcome was “inactive”.
In the case of `COC(=O)c1ccccc1S(=O)(=O)NC(=O)N(C)c1nc(C)nc(OC)n1`, the outcome is reported as “inactive”.
For `CNC(=O)N(C)c1nc2ccccc2s1`, the outcome was “inactive”.
With `CNC(=O)Oc1ccccc1C1OCCO1` the outcome was “inactive”.
For `CCOc1nc(C(Cl)(Cl)Cl)ns1`, the outcome was “inactive”.
For `O=CNC(N1CCN(C(NC=O)C(Cl)(Cl)Cl)CC1)C(Cl)(Cl)Cl` (centres undefined), the outcome was “inactive”.
For `Cc1cc(C)nc(Nc2ccccc2)n1`, the outcome was “inactive”.
In the case of `CCCCC(=O)Cl`, the outcome is reported as “inactive”.
For `CCCCN(CCCCO)N=O`, the outcome was “inactive”.
For `C[C@]12CC[C@H]3[C@@H](CCC4=CC(=O)CC[C@@]43C)[C@@H]1CC[C@@H]2C(=O)O`, the outcome was “inactive”.
In the case of `C#CCN1C(=O)COc2cc(F)c(N3C(=O)C4=C(CCCC4)C3=O)cc21`, the outcome is reported as “inactive”.
For `[As]#[In]`, the outcome was “inactive”.
In the case of `N#CCBr`, the outcome is reported as “inactive”.
For `CCC(C)n1c(=O)[nH]c(C)c(Br)c1=O` (centres undefined), the outcome was “inactive”.
In the case of `CCS(=O)(=O)CCSP(=O)(OC)OC`, the outcome is reported as “inactive”.
For `Fc1cc(Br)ccc1CBr`, the outcome was “inactive”.
With `OCCSCSCCO` the outcome was “inactive”.
For `CCCCOC(=O)[C@@H](C)Oc1ccc(Oc2ccc(C#N)cc2F)cc1`, the outcome was “inactive”.
In the case of `CCC#N`, the outcome is reported as “inactive”.
In the case of `CCC(=O)c1ccccc1`, the outcome is reported as “inactive”.
For `CCOC(=O)C1(c2ccccc2)CCN(CCc2ccc(N)cc2)CC1`, the outcome was “inactive”.
For `CSc1ccc(C(=O)C(C)(C)N2CCOCC2)cc1`, the outcome was “inactive”.
In the case of `N#CCNCC#N`, the outcome is reported as “inactive”.
With `CC(=O)CCc1ccc2c(c1)OCO2` the outcome was “inactive”.

Experiment: qHTS assay to identify small molecule agonists of H2AX - cell viability counter screen (AID 1224847); also: top concentration of the series differs between compounds; nearly all actives have a fitted effect of over 30% in size
Details: CHO-K1 viability, CellTiter-Glo luminescence, 3 h; series mostly up to 154 µM
In short: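 For this counter screen, overnight-attached CHO-K1 cells received test compounds (15 concentrations, 0.76% DMSO final); 3 hr later at 37C, CellTiter-Glo reagent was added and luminescence recorded after 30 min at room temperature.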
For `COCC(=O)N(c1c(C)cccc1C)N1CCOC1=O`, the Potency was “inactive”.
For `CC(=O)Nc1cc([As](=O)(O)O)ccc1O`, the Potency was “inactive”.
With `CNNC` the Potency was “inactive”.
With `CCC(Cl)[N+](=O)[O-]` (centres undefined) the Potency was “inactive”.
In the case of `CCCSC(=O)Cl`, the Potency is reported as “inactive”.
With `CC(Cl)(Cl)[N+](=O)[O-]` the Potency was “inactive”.
In the case of `Cc1ncc2n1-c1ccc(Cl)cc1C(c1ccccc1F)=NC2`, the Potency is reported as “inactive”.
For `CC1=C(C(=O)O)N2C(=O)[C@@H](N)[C@H]2SC1`, the activity change, negative = cytotoxicity was -3.1% [at 31.6 µM] (inactive).
In the case of `Cc1nnc2n1-c1sc(CCC(=O)N3CCOCC3)cc1C(c1ccccc1Cl)=NC2`, the Potency is reported as “inactive”.
With `CC1CCCCC1NC(=O)Nc1ccccc1` (centres undefined) the Potency was “inactive”.
In the case of `COC(=O)c1ccccc1S(=O)(=O)NC(=O)N(C)c1nc(C)nc(OC)n1`, the Potency is reported as “inactive”.
In the case of `CNC(=O)N(C)c1nc2ccccc2s1`, the Potency is reported as “inactive”.
For `CNC(=O)Oc1ccccc1C1OCCO1`, the Potency was “inactive”.
For `CCOc1nc(C(Cl)(Cl)Cl)ns1`, the Potency was “inactive”.
With `CC(=O)[C@H]1CC[C@H]2[C@@H]3CC[C@H]4C[C@H](O)CC[C@]4(C)[C@H]3C(=O)C[C@]12C` the Potency was “inactive”.
In the case of `O=CNC(N1CCN(C(NC=O)C(Cl)(Cl)Cl)CC1)C(Cl)(Cl)Cl` (centres undefined), the Potency is reported as “inactive”.
With `Cc1cc(C)nc(Nc2ccccc2)n1` the Potency was “inactive”.
In the case of `CCCCC(=O)Cl`, the Potency is reported as “inactive”.
For `CCCCN(CCCCO)N=O`, the Potency was “inactive”.
In the case of `COc1cccc2c1cc([N+](=O)[O-])c1c(C(=O)O)cc3c(c12)OCO3`, the Potency is reported as “inactive”.
For `C[C@]12CC[C@H]3[C@@H](CCC4=CC(=O)CC[C@@]43C)[C@@H]1CC[C@@H]2C(=O)O`, the Potency was “inactive”.
For `C#CCN1C(=O)COc2cc(F)c(N3C(=O)C4=C(CCCC4)C3=O)cc21`, the Potency was “inactive”.
In the case of `[As]#[In]`, the Potency is reported as “inactive”.
In the case of `N#CCBr`, the Potency is reported as “inactive”.
For `CCC(C)n1c(=O)[nH]c(C)c(Br)c1=O` (centres undefined), the Potency was “inactive”.
In the case of `CCS(=O)(=O)CCSP(=O)(OC)OC`, the Potency is reported as “inactive”.
In the case of `Fc1cc(Br)ccc1CBr`, the Potency is reported as “inactive”.
For `OCCSCSCCO`, the Potency was “inactive”.
With `CCCCOC(=O)[C@@H](C)Oc1ccc(Oc2ccc(C#N)cc2F)cc1` the Potency was “inactive”.
With `CCC#N` the Potency was “inactive”.
In the case of `CCC(=O)c1ccccc1`, the Potency is reported as “inactive”.
With `CCOC(=O)C1(c2ccccc2)CCN(CCc2ccc(N)cc2)CC1` the Potency was “inactive”.
For `CSc1ccc(C(=O)C(C)(C)N2CCOCC2)cc1`, the Potency was “inactive”.
For `N#CCNCC#N`, the Potency was “inactive”.
With `CC(=O)CCc1ccc2c(c1)OCO2` the Potency was “inactive”.
